This passage reports Potency and outcome results from PubChem BioAssay (Tox21).

Records with an inconclusive call do not appear. Calls of active or inactive are those of the source. Unless noted, calls come from the whole dose curve; as a rule, active = well fitted curve in the direction sought with a large enough effect in the repeat runs; inconclusive = weak or mixed curves; inactive = no such curve, though single readings can be large; an effect the other way counts as inactive or inconclusive.

The nature of experiment [1]: qHTS assay for small molecule agonists of the p53 signaling pathway (AID 651631; calls by dose curve; note: nearly all actives have a fitted effect of over 15% in size; note: potency is the fitted concentration of half-maximal effect). Put shortly: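 Read-out is beta-lactamase FRET fluorescence measured 2 h after substrate addition at room temperature, in HCT-116 cells with a p53 response element-driven reporter exposed to compounds for 16 h at 37 °C.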
Experiment [2] in a line: qHTS assay for small molecules that induce genotoxicity in human embryonic kidney cells expressing luciferase-tagged ATAD5 (AID 651632). Note: nearly all actives have a fitted effect of over 15% in size. Note: potency is the fitted concentration of half-maximal effect. Put shortly:
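Luminescent reporter readout, HEK293T ATAD5-luc line: 16 hr drug exposure (37C, 5% CO2) followed by Amplite, 30 min RT.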

A short description of experiment [3]: qHTS assay for small molecule agonists of the p53 signaling pathway - cell viability (AID 651633; calls by dose curve; note: nearly all actives have a fitted effect of over 30% in size; note: potency is the fitted concentration of half-maximal effect). The procedure, abridged: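 p53RE-bla cells were treated with compound for 16 hours at 37 C. Cytotoxicity was then measured as CellTiter-Glo luminescence after 30 min at room temperature.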
The nature of experiment [4]: qHTS assay for small molecules that induce genotoxicity in human embryonic kidney cells expressing luciferase-tagged ATAD5 - cell viability (AID 651634; calls by dose curve; note: nearly all actives have a fitted effect of over 25% in size). Put shortly:
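Viability read: CellTiter-Fluor fluorescence, 30 min at 37C. Cells: HEK293T, luciferase-tagged ATAD5. Exposure: 15.5 hr, 37C, 5% CO2, compound or DMSO vehicle.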

Experiment [5] is described as follows: qHTS assay for small molecule disruptors of the mitochondrial membrane potential - cell viability (AID 720634; calls by dose curve;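 note: human HepG2 liver cancer cells; series mostly up to about 83 µM; nearly all actives have a fitted effect of over 20% in size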). Put shortly:
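HepG2, 1 hr compound, 37 C. ATP luminescence via CellTiter-Glo, 30 min RT, same well as m-MPI.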

Experiment [6] is described as follows: qHTS assay for small molecule disruptors of the mitochondrial membrane potential (AID 720635). Note: potency is the fitted concentration of half-maximal effect. Put shortly:
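HepG2 cells exposed to compound 1 hr at 37C, then Mito-MPS dye 30 min. Ratio read of aggregate (540/590 nm) versus monomer (490/535 nm) fluorescence.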

A short description of experiment [7]: qHTS assay to test for compound auto fluorescence at 590 nm (red) in HepG2 cells (AID 720674). Put shortly: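 Seeding: 2,000 HepG2 cells/well, MEM/10% FBS, overnight 37 C. Dosing: compound vs DMSO. Incubation: 1 hr, 37 C, 5% CO2. Read: fluorescence 540 ex/590 em, Rose Bengal sodium as red reference.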
A short description of experiment [8]: qHTS assay to test for compound auto fluorescence at 535 nm (green) in HepG2 cells (AID 720675).
Experiment [9] is described as follows: qHTS assay to test for compound auto fluorescence at 460 nm (blue) in HEK293 cells (AID 720678). Put shortly: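 Measured: blue fluorescence (Ex 405/Em 460 nm) of compound-treated HEK293 cells, incubated overnight at 37C with 5% CO2 and scaled to triamterene equivalents.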
Experiment [10] is described as follows: qHTS assay to test for compound auto fluorescence at 590 nm (red) in HEK293 cells (AID 720679). Put shortly:
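Using HEK293 cells at 2,000 per well, the screen added 23 nL of each compound after cell attachment and incubated overnight (37C, 5% CO2). The plate reader then captured red-label fluorescence, Ex/Em 540/590nm.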

Consider `OCCCNc1ccccc1`, for which the Potency result in experiment [1], in [2], in experiment [3], in experiment [4], in experiment [5] and in experiment [6] was “inactive” throughout. Moreover, the Potency result in experiment [8] and in [9] was “inactive” in each case. Moreover, the result in [7] and in experiment [10] was inactive.
Regarding `CC(=O)Nc1ccc(OC(C)=O)cc1`, the Potency entry in [1], in [2], in experiment [3], in [4], in experiment [5] and in [6] was “inactive” in each case. In addition, the Potency entry in experiment [8] and in [9] was “inactive” in each case. In addition, the compound was classed as inactive in experiment [7] and in experiment [10].
As to `N=C(N)c1ccc(/C=C/c2ccc(C(=N)N)cc2O)cc1`, the Potency entry in experiment [1], in [2], in experiment [3], in [4], in experiment [5] and in experiment [8] was “inactive” each time. Also, the Potency result in experiment [9] was “inactive”. Further, in experiment [6], the Potency is 1.97 µM (active). For the same compound, the call in experiment [7] and in [10] was inactive.
Take `CC1CCCC(C)N1NC(=O)c1ccc(Cl)c(S(N)(=O)=O)c1` (stereo not given): the Potency result in experiment [1], in experiment [2], in experiment [3], in experiment [4], in [5] and in experiment [6] was “inactive” throughout. Further, the Potency entry in [8] and in experiment [9] was “inactive” in each case. In addition, the call in experiment [7] and in experiment [10] was inactive.
`C=CCN1C(=O)C(CC(C)C)NC1=S` (stereo not given): the Potency entry in experiment [1], in experiment [2], in experiment [3], in experiment [4], in experiment [5] and in experiment [6] was “inactive” in each case. Besides, the Potency result in experiment [8] and in experiment [9] was “inactive” throughout. The result in [7] and in [10] was inactive.
Regarding `Cc1cn([C@H]2C[C@H](O)[C@@H](CO)O2)c(=O)[nH]c1=O`, the Potency result in experiment [1], in experiment [2], in experiment [3], in [4], in [5] and in [6] was “inactive” each time. Besides, the Potency entry in [8] and in experiment [9] was “inactive” throughout. In addition, the call in [7] and in [10] was inactive.
Regarding `O=S(=O)(O)CC(S)CS` (stereo not given), the Potency result in [1], in experiment [2], in experiment [3], in [4], in [5] and in experiment [6] was “inactive” each time. Besides, the Potency result in [8] and in experiment [9] was “inactive” each time. Besides, the result in [7] and in experiment [10] was inactive.
With `O=C(O)CCCC/C=C(\c1ccccc1)c1cccnc1`, the Potency result in experiment [1], in [2], in experiment [3], in experiment [4], in experiment [5] and in [6] was “inactive” throughout. The Potency result in [8] and in experiment [9] was “inactive” each time. In addition, the result in experiment [7] and in experiment [10] was inactive.
With `NCC(O)CC(=O)O` (stereo not given), the Potency result in experiment [1], in [2], in [3], in [4], in experiment [5] and in [6] was “inactive” each time. The Potency result in experiment [8] and in experiment [9] was “inactive” each time. Besides, the call in experiment [7] and in experiment [10] was inactive.
Regarding `O=C(O)c1ccc(NC2OC[C@@H](O)[C@H](O)[C@H]2O)cc1` (stereo not given in full), the Potency entry in experiment [1], in [2], in experiment [3], in experiment [4], in experiment [5] and in experiment [6] was “inactive” throughout. The Potency entry in experiment [8] and in [9] was “inactive” each time. Also, the compound was classed as inactive in experiment [7] and in [10].
With `Cc1cccc(C)c1NC(=O)C1CCCCN1C` (stereo not given), the Potency entry in experiment [1], in [2], in experiment [3], in [4], in [5] and in [6] was “inactive” throughout. For the same compound, the Potency result in experiment [8] and in experiment [9] was “inactive” in each case. For the same compound, the call in experiment [7] and in [10] was inactive.
On to `Cc1cc(CC(C)CC(C)(C)C)n(O)c(=O)c1` (stereo not given) (tested in a mixture with another compound), for which the Potency in experiment [1] was 9.44 µM (active); in experiment [2], 13.3 µM (active); in experiment [3] it was 29.8 µM (active); in experiment [6], 3.35 µM (active). For the same compound, the Potency entry in experiment [4], in experiment [5], in [8] and in experiment [9] was “inactive” each time. In addition, the result in experiment [7] and in experiment [10] was inactive.
Turning to `NCC1CCC(C(=O)O)CC1` (stereo not given), the Potency result in experiment [1], in experiment [2], in experiment [3], in [4], in [5] and in experiment [6] was “inactive” each time. The Potency result in experiment [8] and in experiment [9] was “inactive” each time. The compound was called inactive in [7] and in [10].
For `CCCCCCOC(=O)c1cccnc1`, the Potency result in experiment [1], in [2], in experiment [3], in [4], in experiment [5] and in [6] was “inactive” in each case. The Potency entry in experiment [8] and in experiment [9] was “inactive” throughout. Further, the compound was classed as inactive in experiment [7] and in experiment [10].
Take `CCCC(CCC)C(=O)OC1C[C@H]2CC[C@@H](C1)[N+]2(C)C` (stereo not given in full): the Potency entry in experiment [1], in [2], in experiment [3], in experiment [4], in experiment [5] and in experiment [6] was “inactive” in each case. Also, the Potency entry in experiment [8] and in experiment [9] was “inactive” in each case. In addition, the call in [7] and in [10] was inactive.
As for `CO/N=C(\C(=O)N[C@@H]1C(=O)N2C(C(=O)O)=C(CSc3cnns3)CS[C@H]12)c1csc(N)n1`, the Potency entry in experiment [1], in [2], in [3], in experiment [4], in [5] and in experiment [6] was “inactive” throughout. For the same compound, the Potency entry in experiment [8] and in [9] was “inactive” throughout. For the same compound, the compound was classed as inactive in experiment [7] and in experiment [10].
For the compound `CCCCCCCCCCCCCCCC(=O)OC[C@H](COP(=O)([O-])OCC[N+](C)(C)C)OC(=O)CCCCCCCCCCCCCCC`, the Potency result in experiment [1], in experiment [2], in [3], in [4], in experiment [5] and in experiment [6] was “inactive” in each case. Moreover, the Potency entry in experiment [8] and in [9] was “inactive” each time. The result in experiment [7] and in [10] was inactive.
`N#Cc1c(N(CC(=O)O)CC(=O)O)sc(C(=O)O)c1CC(=O)O`: the Potency result in [1], in experiment [2], in [3], in experiment [4], in [5] and in experiment [6] was “inactive” in each case. Also, the Potency entry in [8] and in experiment [9] was “inactive” throughout. The result in [7] and in experiment [10] was inactive.
Turning to `CCN(CC)CCNC(=O)c1ccc(NS(C)(=O)=O)cc1`, the Potency result in [1], in [2], in experiment [3], in experiment [4], in [5] and in experiment [6] was “inactive” each time. The Potency entry in [8] and in [9] was “inactive” each time. For the same compound, the outcome in experiment [7] and in experiment [10] was inactive.
